Results reported in the supplement of paper PMC3334620.
Whole data set: some 33,000 sequences, median “E-score (-0.5 to 0.5)” near -0.0014, cut for the highest 2% near 0.25. The list comes from a sample in which the highest values are over-represented; it also holds similar and randomly drawn sequences.

The sequences below were run against T1, Cad1 (UniProt P24813) (assay: PBM E-score (8-mer binding enrichment) (E-score (-0.5 to 0.5)); higher = stronger / more preferred TF binding). Details: protein concentration: 100 nM; construct: GST-full length.
T1 sequence: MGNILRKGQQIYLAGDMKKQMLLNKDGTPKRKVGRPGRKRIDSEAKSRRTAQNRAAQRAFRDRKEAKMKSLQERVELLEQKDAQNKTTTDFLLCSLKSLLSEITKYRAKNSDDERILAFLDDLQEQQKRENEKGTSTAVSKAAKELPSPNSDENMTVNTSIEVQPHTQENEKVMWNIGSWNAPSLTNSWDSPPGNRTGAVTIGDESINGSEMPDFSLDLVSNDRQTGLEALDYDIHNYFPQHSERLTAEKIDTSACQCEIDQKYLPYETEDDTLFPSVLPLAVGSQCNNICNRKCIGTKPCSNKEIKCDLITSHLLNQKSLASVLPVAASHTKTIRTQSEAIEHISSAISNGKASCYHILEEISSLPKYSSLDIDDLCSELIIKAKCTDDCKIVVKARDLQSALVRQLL
In short: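 E-scores (a modified Wilcoxon-Mann-Whitney statistic) were assigned by the Universal PBM Analysis Suite to every ungapped eight-base word pooled with its reverse complement. The input came from universal all-10-mer Agilent arrays made double-stranded by primer extension and probed with GST-tagged yeast transcription factors at about 100-200 nM. Fluorescent anti-GST detected bound protein, and masliner normalised the scans.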
For ATCTGGTG, the “PBM E-score” value was 0.0268. AATATAGC was tested, and the “PBM E-score” value was 0.0229. For AGCTGACA, the “PBM E-score” value was 0.192. AGATCAGG was tested, and the “PBM E-score” value was -0.128. For GATATTAC, the “PBM E-score” value was 0.293. For AGACGCAC, the “PBM E-score” value was 0.0398. In the case of ATGACAAC, the “PBM E-score” value is reported as 0.183. TAATACTA was tested, and the “PBM E-score” value was 0.303. For ACAGACCC, the “PBM E-score” value was -0.211. In the case of CATAATTC, the “PBM E-score” value is reported as 0.0611. With CATCGTGC the “PBM E-score” value was 0.162. ACTAATTA was tested, and the “PBM E-score” value was 0.377. With AATCCCAG the “PBM E-score” value was 0.0625. With CTAACGGA the “PBM E-score” value was 0.294. With AGAGCCAG the “PBM E-score” value was -0.239. GGCAACCC was tested, and the “PBM E-score” value was -0.174. With CCCTACAA the “PBM E-score” value was -0.14. With ACAACGAA the “PBM E-score” value was 0.145. For TGGCGCCA, the “PBM E-score” value was 0.198. With GCTGATAA the “PBM E-score” value was 0.161. In the case of GATAGTAA, the “PBM E-score” value is reported as 0.156. With TATTTCAA the “PBM E-score” value was 0.309. AGCCAGAT was tested, and the “PBM E-score” value was -0.239. For ACCCGCAC, the “PBM E-score” value was 0.0284. AGCGATGG was tested, and the “PBM E-score” value was -0.0366. With CTTCCATA the “PBM E-score” value was -0.244. GCTATCGA was tested, and the “PBM E-score” value was -0.0158. With AAGAAGTA the “PBM E-score” value was 0.12. With ATGATTGA the “PBM E-score” value was 0.0737. In the case of AGTCGACT, the “PBM E-score” value is reported as 0.287. In the case of ACTTACGA, the “PBM E-score” value is reported as 0.184. For CCAGAGCA, the “PBM E-score” value was -0.00085. With GGATATTA the “PBM E-score” value was 0.163. In the case of GAATGATA, the “PBM E-score” value is reported as 0.223. With AATCGCGC the “PBM E-score” value was 0.327. In the case of CTAATTAA, the “PBM E-score” value is reported as 0.147. CAACATAC was tested, and the “PBM E-score” value was 0.132. CTAACCTA was tested, and the “PBM E-score” value was -0.129. AATTATAC was tested, and the “PBM E-score” value was 0.172. With CACAAATG the “PBM E-score” value was -0.0179. ATTGTCAG was tested, and the “PBM E-score” value was 0.306. For TCACGTGA, the “PBM E-score” value was 0.125. AACTTGAG was tested, and the “PBM E-score” value was -0.154. In the case of ATGCCTTA, the “PBM E-score” value is reported as -0.158. In the case of GTGGGTGA, the “PBM E-score” value is reported as 0.0388. ATAATCAT was tested, and the “PBM E-score” value was 0.252. For CTAGCCCC, the “PBM E-score” value was -0.0928. With GATTAGAA the “PBM E-score” value was 0.0793. In the case of AACGCGCG, the “PBM E-score” value is reported as 0.282. TGGAGAAA was tested, and the “PBM E-score” value was -0.151. With CACCGATG the “PBM E-score” value was -0.179. In the case of CGCGCAGA, the “PBM E-score” value is reported as 0.287. For ATTCATGA, the “PBM E-score” value was 0.0482. In the case of AACTGATA, the “PBM E-score” value is reported as 0.0697. For AAGGTGAG, the “PBM E-score” value was -0.192. With ACATTGGT the “PBM E-score” value was 0.0584. ACAGCTGA was tested, and the “PBM E-score” value was -0.0375. ATACACCA was tested, and the “PBM E-score” value was 0.12. AGTATCGG was tested, and the “PBM E-score” value was 0.0469. In the case of CTCGCGGA, the “PBM E-score” value is reported as -0.155. For ATGTCGAC, the “PBM E-score” value was 0.276. For ACGTAAGA, the “PBM E-score” value was 0.199. With ATAACAAG the “PBM E-score” value was 0.205. With AGTAAGCA the “PBM E-score” value was 0.241. With AGAAAATC the “PBM E-score” value was -0.0518. In the case of AAGTGGCA, the “PBM E-score” value is reported as -0.0104. With CGGCTCCA the “PBM E-score” value was -0.0781. In the case of CAATTTTC, the “PBM E-score” value is reported as 0.125. With CGGCGCGA the “PBM E-score” value was 0.203. ATTGCTAG was tested, and the “PBM E-score” value was 0.014. ACCGATTA was tested, and the “PBM E-score” value was 0.123. For CATAGCGG, the “PBM E-score” value was -0.142. With AAAATTTG the “PBM E-score” value was 0.196. In the case of ACCGCCTG, the “PBM E-score” value is reported as -0.142. For CGAACCGC, the “PBM E-score” value was -0.0247. For AGTCACTA, the “PBM E-score” value was 0.0232. For CCAAATCA, the “PBM E-score” value was -0.041. With CCTAGATA the “PBM E-score” value was -0.0467. With AATCATGA the “PBM E-score” value was 0.317. AAATTAAA was tested, and the “PBM E-score” value was 0.257. ACGAATAC was tested, and the “PBM E-score” value was 0.132. With ACTAATCT the “PBM E-score” value was 0.135. With AAACTCAA the “PBM E-score” value was 0.163. AATGCCGT was tested, and the “PBM E-score” value was 0.107. In the case of AACCTGCC, the “PBM E-score” value is reported as -0.164. In the case of AAATTTAT, the “PBM E-score” value is reported as 0.171. AGCCGGCG was tested, and the “PBM E-score” value was 0.0742. For AAAAGAAT, the “PBM E-score” value was 0.257. With ACCTGATG the “PBM E-score” value was -0.134. In the case of ATATTACC, the “PBM E-score” value is reported as 0.28. With ATCCCAAT the “PBM E-score” value was -0.122. ACACCAAG was tested, and the “PBM E-score” value was -0.0199. In the case of ACTGCTTA, the “PBM E-score” value is reported as 0.132. AGCAGATA was tested, and the “PBM E-score” value was -0.0464. With AACCAAGC the “PBM E-score” value was 0.03. AGCGCGGC was tested, and the “PBM E-score” value was 0.0398. ACACAATC was tested, and the “PBM E-score” value was 0.0563. AACGTAAA was tested, and the “PBM E-score” value was 0.0278. ATTGTGAA was tested, and the “PBM E-score” value was 0.0555. With ATTACACC the “PBM E-score” value was 0.108. In the case of AATCACGT, the “PBM E-score” value is reported as 0.184. AATAGCGG was tested, and the “PBM E-score” value was -0.0047. With CCGGACTC the “PBM E-score” value was 0.281. With GATACACC the “PBM E-score” value was 0.257. With CGCGTACA the “PBM E-score” value was -0.008. With GCCCCAGA the “PBM E-score” value was -0.158. With ACTAAAAT the “PBM E-score” value was 0.255. With CCTTAGTA the “PBM E-score” value was 0.0752. For GTTACCAA, the “PBM E-score” value was 0.0957. For ATTCTCCC, the “PBM E-score” value was 0.115. For AAACCCAT, the “PBM E-score” value was 0.261. With ATCCGTTA the “PBM E-score” value was 0.303.
